Experiment [1] in a line: CCTE_Deisenroth_5AR_NBTE_acceptor: CCTE's 5alpha-reductase NanoBRET Target Engagement Assay - Autofluorescence Screen, Deisenroth Lab (AID 2284321).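 Note: compound fluorescence in the acceptor channel under 460 nm excitation flags autofluorescence artifacts.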 As to conditions: actives raise or lower the signal. The gist of the method: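 HEK293T cell-based NanoBRET assay read 5 h after dosing; this acceptor channel serves as an autofluorescence artifact screen. Chemicals at nominal 100 uM were scanned in three independent runs (n=3), excitation 460 nm. Fitting was bidirectional versus DMSO baseline.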
A general note: In BRET a luciferase serves as donor, and the signal depends on an acceptor being close.

The next experiment has as its system SRD5A2 (gene 6716). Nature of the experiment: CCTE_Deisenroth_5AR_NBTE_ratio: CCTE's 5alpha-reductase NanoBRET Target Engagement Assay - Ratio, Deisenroth Lab (AID 2284322). As to conditions: actives raise or lower the signal. The gist of the method:
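SRD5A2-NanoLuc HEK293T; cmpd 10 nM-29.9 uM, 3 h preinc + testosterone tracer 2 h; NanoBRET ratio 650/460; bidirectional fit vs DMSO.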

A further experiment has as its system SERPINA7 (gene 6906). Nature of the experiment: CCTE_GLTED_hTBG: CCTE's human Thyroxine-binding Globulin (TBG) Inhibition Assay, Great Lakes Toxicology and Ecology Division (GLTED) Lab (AID 2284343; active = hit-call score of the fitted dose curve at least 0.9, where 1 is the maximum;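 note: active chemicals lower fluorescence versus DMSO baseline by displacing probe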). The gist of the method: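 Steps: combine TBG with chemical; incubate 2 hours so that disruptors release ANSA; record fluorescence (380 ex, 475 em). Loss of signal was fitted against DMSO controls.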

The nature of experiment [2]: TAMU_PeakParms_SingleDonor1434_Asystole: Texas A&M University (TAMU) 1.5-hr Human Induced Pluripotent Stem Cell (iPSC)-derived Cardiomyocytes Calcium (Ca+2) Flux Assay for Cardiotoxicity: Asystole (quiescence of beating) (AID 2284328; active = hit-call score of the fitted dose curve at least 0.9, where 1 is the maximum). The gist of the method:
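Human iPSC-derived cardiomyocytes (donor 1434) were exposed to 0.2, 1, 10 and 100 uM compound in 0.5% DMSO for 90 min at 37C. Ca2+-dye fluorescence gave average peak frequency; POD is EC95, a 95% beat-rate drop versus DMSO.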

Experiment [3] can be described thus: IUF_NPC1_cytotoxicity_72hr: Cytotoxicity Assessment at 72 hours in the Leibniz Research Institute for Environmental Medicine (IUF) Neural Progenitor Cell Proliferation Assay (NPC1) (AID 2284332; active = hit-call score of the fitted dose curve at least 0.9, where 1 is the maximum;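 note: rising LDH signal means more cytotoxicity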). The method, boiled down:
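Readout is fluorescence from LDH-dependent resazurin conversion, sampled from culture medium after compound contact lasting 72 h. Each well holds one 0.25-0.35 mm human progenitor sphere kept at 37C, 5% CO2 with EGF and FGF.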

A further experiment deals with TTR (gene 7276). Nature of the experiment: CCTE_GLTED_hTTR_0.5uM: CCTE's human Transthyretin (hTTR) Inhibition Assay, with 0.5uM TTR, Great Lakes Toxicology and Ecology Division (GLTED) Lab (AID 2284320). The method, boiled down: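 Probe (ANSA) displacement from 0.5 uM human transthyretin was followed by fluorescence (ex 380, em 475) after a 2 h incubation with chemical. Activity was scored as signal loss and fitted positively relative to DMSO.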

A short description of experiment [4]: Tanguay_ZF_120hpf_MO24: Oregon State University Tanguay Lab 24 Hour Post-fertilization zebrafish Assay for Mortality (AID 2284389). The method, boiled down:
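Embryo death at 24 hpf was recorded as present or absent in Tropical 5D zebrafish, dechorionated at 4 hpf and dosed statically from 6 hpf (28C, 0.64% DMSO); 5 uM trimethyltin chloride served as positive control.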

Experiment [5] is described as follows: Tanguay_ZF_120hpf_DP24: Oregon State University Tanguay Lab 24 Hour Post-fertilization zebrafish Assay for Delayed Development (AID 2284390). The gist of the method:
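Scored at 24 hpf as a binary present/absent call of delayed development by brightfield, with dead embryos not assessed. Embryos (5D wild type, chorion removed with pronase at 4 hpf) dosed statically from 6 hpf at 28 C in 0.64% DMSO.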

Experiment [6] in a line: Tanguay_ZF_120hpf_CRAN: Oregon State University Tanguay Lab 120 Hour Post-fertilization zebrafish Assay for Craniofacial Malformation (AID 2284397). The gist of the method: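 Scoring of craniofacial malformation as a binary endpoint was done at 120 hpf by brightfield microscopy and was not done in dead embryos. Exposure was static, starting at 6 hpf, in dechorionated wild-type embryos held singly at 28C with 0.64% DMSO final.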

Experiment [7] is described as follows: Tanguay_ZF_120hpf_AXIS: Oregon State University Tanguay Lab 120 Hour Post-fertilization zebrafish Assay for Axial Malformation (AID 2284398). The method, boiled down: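 Scoring was binary (present or absent) for body-axis defects, judged by brightfield imaging at 120 hpf in surviving larvae. Exposure was static at 28C from 6 hpf in chorion-free 5D wild-type embryos, with 0.64% DMSO vehicle.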

The nature of experiment [8]: Tanguay_ZF_120hpf_MORT: Oregon State University Tanguay Lab 120 Hour Post-fertilization zebrafish Assay for Mortality (AID 2284399). The gist of the method: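 Mortality, recorded present/absent via brightfield imaging at 24 and 120 hpf, in 5D zebrafish embryos exposed statically from 6 hpf after pronase chorion removal. Exposure at 28C, 0.64% DMSO vehicle, DMSO baseline.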

The nature of experiment [9]: Tanguay_ZF_120hpf_EDEM: Oregon State University Tanguay Lab 120 Hour Post-fertilization zebrafish Assay for Edema Malformation (AID 2284400). The gist of the method: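 Edema recorded as a binary endpoint under brightfield at 120 hpf, excluding embryos that died. Exposure was static, sealed, 28C, from 6 hpf in dechorionated wild-type larvae, final DMSO 0.64%, DMSO as baseline.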

The nature of experiment [10]: Tanguay_ZF_120hpf_BRN: Oregon State University Tanguay Lab 120 Hour Post-fertilization zebrafish Assay for Brain Region Malformation (AID 2284402). The method, boiled down: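 Binary brightfield scoring of brain malformation at 120 hpf in 5D wild-type larvae, chorion removed with pronase at 4 hpf. Static exposure began at 6 hpf, 28C, sealed plates, DMSO 0.64% (vol/vol) as vehicle baseline.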

The nature of experiment [11]: Tanguay_ZF_120hpf_TCHR: Oregon State University Tanguay Lab 120 Hour Post-fertilization zebrafish Assay for Touch Responsive (AID 2284403). The gist of the method: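 Binary touch-response calls are made at 120 hpf in 5D wild-type zebrafish larvae. These larvae were dechorionated with pronase and exposed singly from 6 hpf in sealed, dark plates at 28 °C with 0.64% DMSO final; dead embryos are excluded.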

Experiment [12] in a line: Tanguay_ZF_120hpf_ANY: Oregon State University Tanguay Lab 120 Hour Post-fertilization zebrafish Assay for Any Mortality and Malformation (AID 2284404). The method, boiled down:
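Dechorionated Tropical 5D wild-type embryos, one per well from 6 hpf, static exposure in sealed, dark plates at 28C until 120 hpf, 0.64% DMSO final. Brightfield scoring of mortality and malformations as binary presence/absence, pooling 13 morphology endpoints.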

Experiment [13] is described as follows: CCTE_Padilla_ZF_Score.Craniofacial: CCTE's 144 Hour Post-fertilization zebrafish Assay Score for Craniofacial Malformation, Padilla Lab (AID 2284405). The gist of the method: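 Craniofacial defects were scored at 6 dpf by two blinded observers using stereomicroscopy. Exposure of wild-type embryos began at 6–8 hpf in sealed wells of 10% Hanks' solution at 26C, with chemical removed by rinsing at 5 dpf.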

Experiment [14] can be described thus: CCTE_Padilla_ZF_Score.Edema: CCTE's 144 Hour Post-fertilization zebrafish Assay Score for Edema Malformation, Padilla Lab (AID 2284406). The method, boiled down:
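Edema scored at 6 dpf by two blinded observers under a stereo microscope, in single outbred wild-type larvae exposed from 6-8 hpf in sealed wells (Hanks', 26C, 14:10 h light) and chemical-free after a 5 dpf rinse.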

The nature of experiment [15]: CCTE_Padilla_ZF_Score.Spine: CCTE's 144 Hour Post-fertilization zebrafish Assay Score for Spine Malformation, Padilla Lab (AID 2284407). The gist of the method:
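Spine malformation scored at 6 dpf by two independent blinded observers under stereomicroscope, after static sealed exposure from 6–8 hpf at 26C in Hanks' solution with rinse on 5 dpf. Positive-direction fit against DMSO control.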

A short description of experiment [16]: CCTE_Mundy_HCI_iCellGluta_NOG_NeuronCount: CCTE's Neurite Outgrowth Assay in iCellGluta cells for Neuron Count, Mundy Lab (AID 2284340; active = hit-call score of the fitted dose curve at least 0.9, where 1 is the maximum;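 note: cells fixed about 48 h after compound addition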). The method, boiled down: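 Neuron count read by automated high-content imaging of Hoechst 33342 and betaIII-tubulin/Alexa Fluor-488 labelling in human iPSC glutamatergic neurons. Activity fitted relative to DMSO.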
Experiment [17] in a line: CCTE_Mundy_HCI_iCellGluta_NOG_NeuriteCount: CCTE's Neurite Outgrowth Assay in iCellGluta cells for Neurite Count, Mundy Lab (AID 2284342; active = hit-call score of the fitted dose curve at least 0.9, where 1 is the maximum;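 note: chemical exposure about 48 hours starting 2 hours after plating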).

Records with an inconclusive call do not appear. Calls of active or inactive are those of the source. Rule for the calls, unless noted: active = hit-call score of the fitted dose curve at least 0.9, where 1 is the maximum; inactive = score below 0.9.

By AC50 is commonly meant the concentration giving half of the maximal activity seen.

Consider `CC(Cc1ccc(O)c(O)c1)C(C)Cc1ccc(O)c(O)c1` (stereo not drawn), for which the AC50 in experiment [1] was 50 µM (active); with SRD5A2 (gene 6716), 93.7 µM (active); in the experiment with SERPINA7 (gene 6906), 7.96 µM (active).
On to `OC[C@@H](O)[C@@H](O)[C@H](O)[C@@H](O)CO`, for which the outcome in experiment [2] and in experiment [3] was inactive.
For `O=C(O)C(F)(F)C(F)(F)C(F)(F)C(F)(F)C(F)(F)C(F)(F)C(F)(F)C(F)(F)C(F)(F)C(F)F`, the concentration at half-maximal activity (AC50) in the experiment on TTR (gene 7276) was 1.03 µM (active); in experiment [8] it was 37 µM (active); in experiment [12], 28.8 µM (active); in [14] it was 14.9 µM (active). In addition, the molecule was called inactive in experiment [4], in [5], in [6], in [7], in [9] and in [10]. For the same molecule, the molecule was classed as inactive in [11], in [13] and in [15].
On to `O=C(O)C(F)(F)C(F)(F)OC(F)(F)F`, for which the concentration at half-maximal activity (AC50) in the experiment with TTR (gene 7276) was 31.7 µM (active). The result in [16], in experiment [17], in [4], in experiment [5], in experiment [6] and in experiment [7] was inactive. In addition, the result in experiment [8], in experiment [9], in experiment [11], in experiment [12], in experiment [13] and in experiment [14] was inactive. Moreover, the molecule was called inactive in experiment [15].
In the case of `N=C(N)C(F)(F)C(F)(F)C(F)(F)C(F)(F)C(F)(F)C(F)(F)C(F)(F)F`, the half-maximal activity concentration (AC50) in the experiment with TTR (gene 7276) is 4.85 µM (active). In addition, the molecule was called inactive in experiment [16], in experiment [17], in experiment [4], in [5], in experiment [6] and in experiment [7]. Moreover, the result in experiment [8], in experiment [9], in experiment [11], in experiment [12], in [13] and in [14] was inactive. Also, the outcome in [15] was inactive.
Consider `O=P(O)(O)OCCC(F)(F)C(F)(F)C(F)(F)C(F)(F)C(F)(F)C(F)(F)F`, for which the molecule was classed as inactive in experiment [16], in [17], in experiment [4], in [6], in [7] and in experiment [9]. Further, the molecule was called inactive in experiment [11], in experiment [13], in [14] and in [15]. Also, the values for the AC50 in experiment [5], in experiment [8] and in experiment [12] were 57.9 µM (active), 18.7 µM (active) and 39.1 µM (active), respectively.
`O=S(=O)(O)C(F)(F)C(F)(F)C(F)(F)C(F)(F)C(F)(F)C(F)(F)C(F)(F)F`: the AC50 with TTR (gene 7276) is 0.0773 µM (active); in [6] it was 33.4 µM (active); in experiment [7] it was 49.5 µM (active); in experiment [9], 46.3 µM (active); in [11], 43.2 µM (active); in experiment [12], 33 µM (active). Besides, the AC50 in experiment [13] was 65.3 µM (active); in [14] it was 25.8 µM (active). The molecule was called inactive in experiment [4], in [5], in [8] and in experiment [15].
For `O=C(O)C(F)(F)C(F)(F)C(F)(F)F`, the AC50 in the experiment on TTR (gene 7276) is 31.9 µM (active). Besides, the outcome in [16], in experiment [17], in experiment [4], in experiment [5], in experiment [6] and in experiment [7] was inactive. Besides, the call in [8], in experiment [11], in [12], in experiment [13], in experiment [14] and in experiment [15] was inactive.
Turning to `CC(C)(C)C(=O)CC(=O)C(F)(F)C(F)(F)C(F)(F)F`, the molecule was called inactive (in the experiment with TTR (gene 7276); in [16]; in experiment [17]; in [4]; in [5]; in experiment [6]). The molecule was called inactive in experiment [7], in experiment [8], in experiment [9], in experiment [11], in [12] and in experiment [15]. Besides, the AC50 in experiment [13] is 30.3 µM (active); in experiment [14] it was 27.5 µM (active).

The values are drawn from PubChem BioAssay (EPA / NIEHS).
